According to PubChem BioAssay (NCI):
“And” between values parts separate entries of the source, which are not always exact repeats. Identical values can stand only once. About 83,000 compounds went through this panel and 20% of them were active in at least one assay; those are over-represented in the sample as a whole.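 Negative percent growth values reflect cell death: -40 means 40% of the cells present at the start died, and -100 means all died.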 The source made the active and inactive calls. Rule for the calls: active = growth percent below 10; inactive = the rest.

Legend:
Experiment in all cases: NCI-60 one-dose screen, 48 h (100 = growth as untreated, 0 = no growth, -100 = all killed)
Details in all cases: 10 µM unless noted
[1] = system: NCI-H23 lung
[2] = system: NCI-H226 lung
[3] = system: NCI-H322M lung
[4] = system: HOP-62 NSCLC
[5] = system: NCI-H460 lung
[6] = system: NCI-H522 lung
[7] = system: A549/ATCC NSCLC
[8] = system: 786-0 renal
[9] = system: COLO 205 colon
[10] = system: DU-145 prostate
[11] = system: K-562 leukemia
[12] = system: MALME-3M melanoma
[13] = system: MDA-MB-231 breast
[14] = system: RXF 393 renal
[15] = system: SF-268 CNS
[16] = system: SF-295 CNS
[17] = system: SF-539 CNS
[18] = system: UACC-257 melanoma
[19] = system: M14 melanoma
[20] = system: HOP-92 NSCLC

Compound | growth [1] | growth [2] | growth [3] | growth [4] | growth [5] | growth [6] | growth [7] | growth [8] | growth [9] | growth [10] | growth [11] | growth [12] | growth [13] | growth [14] | growth [15] | growth [16] | growth [17] | growth [18] | growth [19] | growth [20]
CN1CCc2cc3c(cc2C1O)OCO3 (centres undefined) | 109% (inactive) | 36% (inactive) and 105% (inactive) | 127% (inactive) and 98.7% (inactive) | 103% (inactive) and 99.1% (inactive) | -48.6% (active) and 107% (inactive) | -63.4% (active) and 109% (inactive) | 96.2% (inactive) and 106% (inactive) | 100% (inactive) and 91.9% (inactive) | 92.9% (inactive) and 111% (inactive) | 101% (inactive) and 103% (inactive) | 96.7% (inactive) | 31% (inactive) and 88.7% (inactive) | 97.6% (inactive) and 111% (inactive) | 87.8% (inactive) and 114% (inactive) | 83.2% (inactive) and 101% (inactive) | 86.7% (inactive) and 94.8% (inactive) | 33.5% (inactive) and 93% (inactive) | 99.2% (inactive) and 111% (inactive) | 102% (inactive) and 99% (inactive) | –
Cc1cc(N(CCCl)CCCl)ccc1/C=N\NC(=O)c1cccnc1 | 66.1% (inactive) and 73.8% (inactive) | -36.1% (active) and 11.8% (inactive) | 108% (inactive) and 97.9% (inactive) | 80.4% (inactive) and 87.5% (inactive) | 21.2% (inactive) and 28.7% (inactive) | – | 73.5% (inactive) and 82.5% (inactive) | 81.1% (inactive) and 84% (inactive) | 94.1% (inactive) and 102% (inactive) | 75.6% (inactive) and 75.4% (inactive) | 85.2% (inactive) and 91.8% (inactive) | 107% (inactive) | 112% (inactive) and 94.5% (inactive) | 100% (inactive) and 85.6% (inactive) | 80.4% (inactive) and 72.5% (inactive) | 49.6% (inactive) | 54.2% (inactive) and 73.7% (inactive) | 84.9% (inactive) and 88.6% (inactive) | 96% (inactive) and 92.1% (inactive) | 88.9% (inactive) and 94.3% (inactive)
CC(=O)Nc1nc2c(s1)C1=CC[C@H]3[C@@H]4CC[C@H](OC(C)=O)[C@@]4(C)CC[C@@H]3[C@@]1(C)CC2 | 69.7% (inactive) | 91.7% (inactive) | 75.2% (inactive) | 55.6% (inactive) | 64.1% (inactive) | – | 54% (inactive) | 32% (inactive) | 67.3% (inactive) | 72.1% (inactive) | 35.1% (inactive) | 66.5% (inactive) | 80.3% (inactive) | 7.7% (active) | 58.4% (inactive) | 29.4% (inactive) | 14% (inactive) | 79.2% (inactive) | 39.7% (inactive) | 87.2% (inactive)
Oc1ccccc1C=NCCN=Cc1ccccc1O | 99.8% (inactive) | 99.5% (inactive) | 97.5% (inactive) | 96.9% (inactive) | 107% (inactive) | – | 98.7% (inactive) | 106% (inactive) | 118% (inactive) | 108% (inactive) | 112% (inactive) | 113% (inactive) | 101% (inactive) | 109% (inactive) | 97% (inactive) | 101% (inactive) | 106% (inactive) | 96.4% (inactive) | 102% (inactive) | 99.6% (inactive)
N#CC(C#N)=C(C#N)C#N | 106% (inactive) | 101% (inactive) | 103% (inactive) | 108% (inactive) | 106% (inactive) | – | 99.9% (inactive) | 101% (inactive) | 114% (inactive) | 110% (inactive) | 108% (inactive) | 108% (inactive) | 106% (inactive) | 111% (inactive) | 96% (inactive) | – | 93.7% (inactive) | 97.8% (inactive) | 102% (inactive) | –
O=NN(c1ccccc1)c1ccccc1 | 98.3% (inactive) | 95% (inactive) | 94.1% (inactive) | – | 102% (inactive) | 105% (inactive) | 96% (inactive) | 105% (inactive) | 110% (inactive) | 103% (inactive) | 113% (inactive) | 86.2% (inactive) | 98.9% (inactive) | 98.3% (inactive) | 100% (inactive) | 102% (inactive) | 106% (inactive) | 96% (inactive) | – | 88.1% (inactive)
Cc1ccc(C(=O)O[C@H](C(=O)O)[C@H](OC(=O)c2ccc(C)cc2)C(=O)O)cc1 | 102% (inactive) | 104% (inactive) | 104% (inactive) | 110% (inactive) | 115% (inactive) | 119% (inactive) | 103% (inactive) | 101% (inactive) | 108% (inactive) | 110% (inactive) | 89.9% (inactive) | 107% (inactive) | – | 115% (inactive) | 105% (inactive) | 118% (inactive) | 102% (inactive) | 94% (inactive) | 100% (inactive) | –
